Source: PubChem BioAssay (NCI)
This is part of a sample that, as a whole, favours compounds with a hit. Of some 79,000 tested, about 15% had one in any assay. Activity calls are given as the source filed them. Cut-off read from the data, not from the text of the source: active = growth inhibition above about 70%; inactive = the rest.

How the values were obtained:
[1] = NCI Yeast Anticancer Drug Screen. Data for the rad52 strain (AID 147);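 note: 0% = growth of vehicle-treated control cultures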; settings: S. cerevisiae rad52 mutant growth inhibition, active compounds read high
Procedure, shortened: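 Growth of repair-deficient yeast cells was compared between compound-treated and vehicle-treated cultures to give percent inhibition.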

[2] = NCI Yeast Anticancer Drug Screen. Data for the wt1 strain (AID 149);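 note: 0% = growth of vehicle-treated wt1 cultures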; settings: S. cerevisiae wt1 strain (SPY 50644) growth inhibition, active compounds read high
Procedure, shortened: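 Yeast wt1 strain exposed to compounds; growth inhibition measured relative to vehicle-treated controls.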

[3] = NCI Yeast Anticancer Drug Screen. Data for the rad50EPP+ strain (AID 151);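 note: 0% = growth of vehicle-treated control cultures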; settings: S. cerevisiae rad50 mutant strain, active compounds read high
Procedure, shortened: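 Measured: growth inhibition of rad50EPP+ yeast. Reference: vehicle-treated controls. Screen uses strains with defined genetic alterations in DNA damage repair or cell cycle control.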

[4] = NCI Yeast Anticancer Drug Screen. Data for the mgt1 strain (AID 153); settings: S. cerevisiae mgt1 mutant growth inhibition, active compounds read high
Procedure, shortened: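 Compounds were applied to mgt1 mutant yeast, and growth was then compared against vehicle-treated control cultures to give percent inhibition.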

[5] = NCI Yeast Anticancer Drug Screen. Data for the rad50 strain (AID 155);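 note: 0% = growth of vehicle-only cultures of the same strain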; settings: S. cerevisiae rad50 strain growth inhibition, active compounds read high
Procedure, shortened: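 Yeast carrying a defined DNA repair defect were exposed to test compounds, and growth was compared with vehicle-treated controls to give percent inhibition.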

[6] = NCI Yeast Anticancer Drug Screen. Data for the mec2-1 strain (AID 157); settings: S. cerevisiae mec2-1 strain, active compounds read high
Procedure, shortened: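 Compounds were applied to mec2-1 yeast cells. Their growth was then compared with that of vehicle-treated cultures to give growth inhibition.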

[7] = NCI Yeast Anticancer Drug Screen. Data for the rad14 strain (AID 159);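 note: 0% = growth of vehicle-treated control cultures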; settings: S. cerevisiae rad14 strain growth inhibition, active compounds read high
Procedure, shortened: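 Yeast cells carrying a defined DNA-repair defect were exposed to compounds, and growth inhibition was calculated relative to vehicle-treated control cultures.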

[8] = NCI Yeast Anticancer Drug Screen. Data for the sgs1 mgt1 strain (AID 161);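 note: 0% = growth of cultures given vehicle only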; settings: S. cerevisiae sgs1 mgt1 strain, active compounds read high
Procedure, shortened: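 Growth of a repair-deficient yeast mutant was monitored after compound treatment and expressed as inhibition relative to vehicle-treated cultures.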

[9] = NCI Yeast Anticancer Drug Screen. Data for the CLN2oe strain (AID 163);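 note: 0% = growth of vehicle-only control cultures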; settings: S. cerevisiae CLN2oe strain, active compounds read high
Procedure, shortened: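 Cells of an engineered yeast line with disturbed cell-cycle regulation are treated with compound. Inhibition of growth is then calculated relative to the vehicle-treated reference.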

[10] = NCI Yeast Anticancer Drug Screen. Data for the cln2 rad14 strain (AID 165);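 note: 0% = growth equal to vehicle treated cultures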; settings: S. cerevisiae cln2 rad14 strain, active compounds read high
Procedure, shortened: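 Strain: cln2 rad14 yeast, altered in cell cycle control and DNA damage repair. Read-out: growth inhibition vs vehicle.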

[11] = NCI Yeast Anticancer Drug Screen. Data for the bub3 strain (AID 167); settings: S. cerevisiae bub3 mutant strain, active compounds read high
Procedure, shortened: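 Compounds were applied to a genetically altered yeast strain carrying a cell-cycle control defect. Growth inhibition was scored against vehicle-treated controls.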

[12] = NCI Yeast Anticancer Drug Screen. Data for the wt2 strain (AID 169);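 note: 0% = growth of vehicle-treated yeast cultures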; settings: S. cerevisiae wt2 strain growth inhibition, active compounds read high
Procedure, shortened: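 Growth of compound-treated yeast is measured and expressed as inhibition relative to vehicle-only controls.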

[13] = NCI Yeast Anticancer Drug Screen. Data for the mlh1 strain (AID 171);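 note: 0% = growth of vehicle-treated control cultures of the same strain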; settings: S. cerevisiae mlh1 strain growth inhibition, active compounds read high
Procedure, shortened: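 Test agents were incubated with yeast bearing a defined DNA damage repair or cell cycle control alteration; values are growth inhibition normalised to vehicle-treated cultures.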

[14] = NCI Yeast Anticancer Drug Screen. Data for the sgs1 strain (AID 173);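 note: 0% = growth of vehicle-only control cultures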; settings: S. cerevisiae sgs1 mutant, active compounds read high
Procedure, shortened: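 Strain with an altered DNA repair or cell cycle pathway exposed to compound. Growth then measured. Value = inhibition versus vehicle control.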

[15] = NCI Yeast Anticancer Drug Screen. Data for the mlh1 rad18 strain (AID 175); settings: S. cerevisiae mlh1 rad18 strain growth inhibition, active compounds read high
Procedure, shortened: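 A repair-deficient yeast strain is exposed to test compound, and growth is scored relative to vehicle-treated controls.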

[16] = NCI Yeast Anticancer Drug Screen. Data for the rad18 strain (AID 177); settings: S. cerevisiae rad18 mutant growth inhibition, active compounds read high
Procedure, shortened: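 DNA-repair-defective yeast; compound treatment; growth inhibition scored against vehicle.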

[17] = at 5.0 µM (retest, dose inferred, filed as 0.5)
[18] = at 50.0 µM (retest, dose inferred, filed as 5.0)

Measured: growth inhibition

CC1CCC(C2=CSC3CCCCC3N2)CC1 (stereo unspecified)
inactive: [1]; at 1.2 µM 21% | [1]; at 3.7 µM 21% | [1]; at 11.0 µM 21% | [1]; at 33.0 µM 37% | [2]; at 1.2 µM 14% | [2]; at 3.7 µM -2% | [2]; at 11.0 µM 3% | [2]; at 33.0 µM 31% | [2]; at 100.0 µM 65% | [3]; at 1.2 µM 1% | [3]; at 3.7 µM -14% | [3]; at 11.0 µM -8% | [3]; at 33.0 µM 14% | [4]; at 1.2 µM -1% | [4]; at 3.7 µM 4% | [4]; at 11.0 µM 9% | [4]; at 33.0 µM 32% | [5]; at 1.2 µM 16% | [5]; at 3.7 µM 23% | [5]; [17] 17% | [5]; at 11.0 µM 20% | [5]; at 33.0 µM 37% | [5]; [18] 13% | [5]; at 50.0 µM 43% | [6]; at 1.2 µM -36% | [6]; at 3.7 µM 5% | [6]; [17] -6% | [6]; at 11.0 µM 3% | [6]; at 33.0 µM 14% | [6]; at 50.0 µM 56.5% | [7]; at 1.2 µM -20% | [7]; at 3.7 µM -16% | [7]; at 11.0 µM -11% | [7]; at 33.0 µM -6% | [8]; [17] -4% | [8]; [18] 28% | [8]; at 50.0 µM 51.1% | [9]; at 1.2 µM -3% | [9]; at 3.7 µM 13% | [9]; at 11.0 µM 0% | [9]; at 33.0 µM 22% | [9]; at 100.0 µM 45% | [10]; [17] 32% | [10]; [18] 42% | [10]; at 50.0 µM 11.6% | [11]; at 1.2 µM 5% | [11]; at 3.7 µM -4% | [11]; [17] 42% | [11]; at 11.0 µM 5% | [11]; at 33.0 µM 29% | [11]; at 50.0 µM 66% | [12]; at 1.2 µM -8% | [12]; at 3.7 µM -3% | [12]; at 11.0 µM -4% | [12]; at 33.0 µM 19% | [13]; at 1.2 µM 6% | [13]; at 3.7 µM 4% | [13]; at 11.0 µM 11% | [13]; at 33.0 µM 28% | [14]; at 1.2 µM 15% | [14]; at 3.7 µM 5% | [14]; at 11.0 µM 14% | [14]; at 33.0 µM 35% | [14]; at 100.0 µM 67% | [15]; [17] 7% | [15]; at 50.0 µM 38.8% | [16]; at 1.2 µM -5% | [16]; at 3.7 µM -6% | [16]; at 11.0 µM -6% | [16]; at 33.0 µM 3% | [16]; at 100.0 µM 45%
active: [1]; at 100.0 µM 78% | [3]; at 100.0 µM 71% | [4]; at 100.0 µM 91% | [5]; at 100.0 µM 74% | [6]; [18] 71% | [6]; at 100.0 µM 80% | [7]; at 100.0 µM 76% | [11]; [18] 84% | [11]; at 100.0 µM 73% | [12]; at 100.0 µM 74% | [13]; at 100.0 µM 74% | [15]; [18] 85%

CC1=C(C)C(=O)C2=C(OCCO2)C1=O
inactive: [1]; at 1.2 µM -6% | [1]; at 3.7 µM -8% | [1]; at 11.0 µM 1% | [1]; at 33.0 µM 23% | [2]; at 1.2 µM -4% | [2]; at 3.7 µM -5% | [2]; at 11.0 µM -5% | [2]; at 33.0 µM -4% | [2]; at 100.0 µM 17% | [3]; at 1.2 µM -3% | [3]; at 3.7 µM -3% | [3]; at 11.0 µM 5% | [3]; at 33.0 µM 10% | [3]; at 100.0 µM 46% | [4]; at 1.2 µM -8% | [4]; at 3.7 µM -2% | [4]; at 11.0 µM -2% | [4]; at 33.0 µM 3% | [4]; at 100.0 µM 43% | [5]; at 1.2 µM -3% | [5]; at 3.7 µM 0% | [5]; [17] -23% | [5]; at 11.0 µM 7% | [5]; at 33.0 µM 33% | [5]; at 50.0 µM 1% | [6]; at 1.2 µM -3% | [6]; at 3.7 µM -3% | [6]; [17] -8% | [6]; at 11.0 µM -5% | [6]; at 33.0 µM -1% | [6]; [18] 24% | [6]; at 50.0 µM -3.25% | [6]; at 100.0 µM 20% | [7]; at 1.2 µM -1% | [7]; at 3.7 µM -1% | [7]; at 11.0 µM 4% | [7]; at 33.0 µM 17% | [8]; [17] -10% | [8]; [18] 21% | [8]; at 50.0 µM 29.8% | [9]; at 1.2 µM 0% | [9]; at 3.7 µM -4% | [9]; at 11.0 µM 3% | [9]; at 33.0 µM 15% | [9]; at 100.0 µM 27% | [10]; [17] 3% | [10]; [18] 29% | [10]; at 50.0 µM 3.35% | [11]; at 1.2 µM 0% | [11]; at 3.7 µM 2% | [11]; [17] -22% | [11]; at 11.0 µM 9% | [11]; at 33.0 µM 18% | [11]; [18] 35% | [11]; at 50.0 µM 59.4% | [11]; at 100.0 µM 48% | [12]; at 1.2 µM -9% | [12]; at 3.7 µM -12% | [12]; at 11.0 µM -2% | [12]; at 33.0 µM -13% | [12]; at 100.0 µM -5% | [13]; at 1.2 µM -4% | [13]; at 3.7 µM -3% | [13]; at 11.0 µM 3% | [13]; at 33.0 µM 14% | [13]; at 100.0 µM 54% | [14]; at 1.2 µM -22% | [14]; at 3.7 µM 23% | [14]; at 11.0 µM -14% | [14]; at 33.0 µM 26% | [15]; [17] 4% | [15]; [18] 50% | [15]; at 50.0 µM 26% | [16]; at 1.2 µM -5% | [16]; at 3.7 µM -5% | [16]; at 11.0 µM -4% | [16]; at 33.0 µM 6% | [16]; at 100.0 µM 54%
active: [1]; at 100.0 µM 82% | [5]; [18] 87% | [5]; at 100.0 µM 88% | [7]; at 100.0 µM 71% | [14]; at 100.0 µM 88%
